# Arbovirus anti: antivirals against arbovirus infection; arbovirus infection cell-based antiviral screen; AID 1251; inhibition, % at 10 µM; 0.37% of 200,000 active; in the data active means inhibition above about 30%
# CHOP inhibitor: CHOP inhibition in unfolded protein response. CHO-K1 CHOP-promoter luciferase, tunicamycin-induced, 15-18 h. inhibition, % at 10 µM. 3.8% of 220,000 active;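 active means compounds that reduced the stress-induced luciferase reporter signal by more than about 70% of percent inhibition, limit read from the data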;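 further: 0% = tunicamycin plus vehicle and 100% = wells without tunicamycin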
# WT yeast gro inh: growth inhibition of WT yeast, mitochondrial fusion screen. mitochondrial fusion phenotypic screen, WT strain. inhibition, % at 10 µM. 2.1% of 190,000 active. AID 1362; in the data active means inhibition above about 58%; tested in S. cerevisiae
# L major viab: reduces viability of Leishmania major promastigotes; 9% of 200,000 active; inhibition, % at 10 µM; AID 1063; resazurin fluorescence viability; in the data active means inhibition above about 50%;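 further: promastigotes grown with compound for 44 hours at 28 °C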
# An asterisk follows results filed as active; nt = no result shown. A selection: hits, their analogues and other compounds. The true share with any hit is near 12%.
SMILES,Arbovirus anti,CHOP inhibitor,WT yeast gro inh,L major viab
S=C(NCCc1ccccc1)NC1CCCCCC1,29,-37,68*,1
Cn1cnnc1SCC(=O)Nc1ncc(C(F)(F)F)cc1Cl,10,0,4,3
CC(C)Oc1ccc(C(CC(=O)NCc2ccco2)c2ccccc2)cc1 (stereo not drawn),-1,5,7,67*
Cc1ccc(C(=O)Nc2nc3n(n2)C(c2ccccc2)CC(=O)N3)cc1 (stereo not drawn),nt,7,nt,nt
O=C1CSC(c2ccccc2)N1CC(O)c1ccc([N+](=O)[O-])cc1 (stereo not drawn),8,5,7,10
CC(O)CNc1nc2c(c(=O)n(Cc3ccc(Cl)c(Cl)c3)c(=O)n2C)n1C (stereo not drawn),nt,78*,nt,nt
CCS(=O)(=O)N1CCCC(C(=O)NCCN2CCC(Cc3ccccc3)CC2)C1 (stereo not drawn),-1,59,3,90*
CSc1nc(-c2ccc(Cl)cc2)nn1S(=O)(=O)c1ccccc1,0,33,-4,4
O=C(N/N=C/c1cc(Cl)cc([N+](=O)[O-])c1O)NC12CC3CC(CC(C3)C1)C2,16,81*,3,0
O=C(Nc1ccc([N+](=O)[O-])cc1Br)c1cccnc1,1,3,2,54*
N#Cc1ccc(CSc2nnc(COc3ccccc3)n2-c2ccccc2)cc1,-8,17,-12,12
COc1ccc(/C=C/c2nc(-c3ccccc3O)n[nH]2)cc1,7,79*,53,-7
Cc1ccccc1N1CCN(c2ncnc3c2cnn3Cc2ccc(Cl)cc2)CC1,1,38,22,14
Cc1ccc(C(=O)Nc2nc(-c3ccccc3)c(-c3ccccc3)o2)cc1,-7,32,69*,-5
S=c1[nH]nc(C(c2ccccc2)C2CCCCC2)o1 (stereo not drawn),nt,21,nt,nt
COc1ccc(-c2oc3ncnc(NCCN4CCOCC4)c3c2-c2ccc(OC)cc2)cc1,-10,nt,-5,49
O=C1c2cccc3c(N4CCCCC4)ccc(c23)C(=O)N1c1ccccn1,21,20,-8,31
CCOC(=O)c1ccc(NC(=O)C(C)Sc2nc(O)c(-c3ccccc3)c(=O)[nH]2)cc1 (stereo not drawn),2,21,5,-9
COc1ccc(/C=N/NC(=O)C2C(C=C(Cl)Cl)C2(C)C)c(OC)c1 (stereo not drawn),4,65,15,34
O=C(NCc1cccnc1)c1ccc(NC(=O)c2cccc([N+](=O)[O-])c2)cc1,-9,-30,-9,4
c1csc(CSc2nc3ccccc3s2)c1,-4,86*,5,14
CCC(=O)Nc1cccc(C(=O)Nc2nccs2)c1,-5,-7,4,14
CN1CCN(C(=O)CSc2nc(-c3cccs3)ccc2C#N)CC1,7,-4,5,95*
C=CCNCC#CCOc1ccc(OC)cc1,2,-5,4,99*
O=C(Nc1nnc(-c2ccc(Cl)cc2)o1)Nc1ccccc1Cl,3,45,-5,-4
SMILES,Arbovirus anti,CHOP inhibitor,WT yeast gro inh,L major viab
Cc1csc(SCC(=O)c2cc(C)n(Cc3cccs3)c2C)n1,16,76*,5,56*
Nc1nc(N2CCCCC2)nc(N2CCCCC2)n1,6,29,12,7
COc1cc(OC)cc(C(=O)Nc2cccc(N3CCCC3)c2)c1,0,52,4,72*
O=C1CC(/C=C/c2ccco2)=Nc2ccccc2N1,-1,23,-9,-1
CCN1/C(=C/c2ccc3cc(C)cc(C)c3[n+]2CC)Sc2cc(C)ccc21,-35,64,95*,100*
Cc1ccccc1OCc1nc(-c2ccc(NC(=O)c3ccco3)cc2)no1,-5,57,35,3
COc1ccc(NC(=S)NCCc2ccc(Cl)cc2)c(OC)c1,4,18,67*,12
CCCCOc1ccc(Br)cc1CSC(=N)N,-37,76*,6,99*
CC(=NCCc1c(C)[nH]c2ccc(C)cc12)C1=C(O)CC(c2ccccc2)CC1=O (stereo not drawn),-16,56,15,98*
C=CCn1c(SCC(=O)NC2CCCC2)nc2scc(-c3ccco3)c2c1=O,-1,-20,6,14
COC(=O)c1ccc(Cn2nnc3ccccc32)cc1,nt,5,nt,nt
CCOC(=O)c1sc(Nc2nc(C)cc(OC)n2)nc1C,-13,-7,-1,56*
O=C(CN1C(=O)/C(=C\c2cccc(Cl)c2)Oc2ccccc21)N1CCN(c2ccccn2)CC1,-12,100*,-2,-11
O=[N+]([O-])c1ccc(C=Nc2ccc(Cl)c([N+](=O)[O-])c2)s1,-23,-25,14,100*
CC1(c2nnc(-c3ccncc3)o2)CC(c2ccc([N+](=O)[O-])cc2)=NO1 (stereo not drawn),nt,7,nt,nt
Cc1[nH]n(-c2ccc(Cl)cc2)c(=O)c1N=Nc1cccnc1,nt,90*,nt,nt
CSc1ccc(CNc2ccccc2)cc1,-2,41,-1,100*
CCOC(=O)C1(CCOc2ccccc2)CCN(Cc2ccc3nonc3c2)CC1,4,-1,62*,92*
CCOc1cc(/C=N/NC(=O)CCn2nc(C)cc2C)ccc1O,nt,8,nt,nt
O=C1C(C=Nc2ccc(F)cc2)=C(O)c2ccccc21,-12,46,15,3
O=C(NCCC1=CCCCC1)C(=O)NCC1OCCCN1S(=O)(=O)c1ccc(F)cc1 (stereo not drawn),-1,27,1,96*
CC(=O)NS(=O)(=O)c1ccc(NS(=O)(=O)c2ccccc2[N+](=O)[O-])cc1,nt,9,nt,nt
CN(C)CCCCOc1ccccc1-c1ccccc1,-9,-26,16,20
Cc1ccc([N+](=O)[O-])cc1NC(=S)NC(=O)CC(C)(C)C,9,3,68*,4
COCCNc1ccc([N+](=O)[O-])cc1C(=O)Nc1cccc(C)n1,-4,2,9,2
SMILES,Arbovirus anti,CHOP inhibitor,WT yeast gro inh,L major viab
CC(C)(C)c1cc(=O)n(-c2ccccc2)[nH]1,-4,70*,-6,-3
COc1ccccc1NS(=O)(=O)c1ccc(N/N=C/c2c(C)nn(-c3ccccc3)c2N2CCCC2)c([N+](=O)[O-])c1,0,18,18,100*
c1ccc(C2c3[nH]c4ccccc4c3CCN2Cc2cccn2-c2ccccn2)nc1 (stereo not drawn),nt,6,nt,nt
COc1ccc(C(=O)Nn2c(CCC(=O)O)ccc2-c2ccc(C)cc2)cc1OC,6,32,-2,-6
N#CCCN(Cc1ccccc1)C(=O)c1cccs1,nt,6,nt,nt
CN1C(C(=O)NCc2ccccc2)CC2Cn3c(nc4cc5ccccc5cc43)C21 (stereo not drawn),nt,2,nt,nt
CN1C(=O)C2(c3ccccc31)N(C)CC(c1ccccn1)C21SC(=S)N(Cc2ccco2)C1=O (stereo not drawn),-9,19,9,100*
Cc1cnnn1-c1ccc(C(=O)CCl)cc1,8,92*,-14,35
O=C(NNc1ccccc1)C(=O)N1CCCCC1,-20,-13,51,67*
COCCCNCCCCOc1ccc(C)cc1[N+](=O)[O-],-4,47,-2,99*
O=C(COc1ccccc1)NC(=S)Nc1ccc2c3c(cccc13)CC2,-5,5,27,-4
O=C(N1CCCCC1)N1CCN(S(=O)(=O)c2ccc(Cl)cc2)CC1,0,-7,-6,-8

# Screening data (PubChem BioAssay)
